Data from ChEMBL document CHEMBL3988442, “University of Dundee, Small-Polar-MMV Screening Library” (2021).

Assays:
[1] = biological target: T1, Aspartate--tRNA(Asp/Asn) ligase (Mycobacterium tuberculosis (strain ATCC 25618 / H37Rv)) (UniProt P9WFW3); assay: Assay for Asp RNA synthetase-1 from Mycobacterium tuberculosis; type: functional; set-up: scale not given: direction of the effect not stated beside the values; conditions: 30 µM; note: in the data most compounds retested in dose-response had high values
T1 sequence (whole entry): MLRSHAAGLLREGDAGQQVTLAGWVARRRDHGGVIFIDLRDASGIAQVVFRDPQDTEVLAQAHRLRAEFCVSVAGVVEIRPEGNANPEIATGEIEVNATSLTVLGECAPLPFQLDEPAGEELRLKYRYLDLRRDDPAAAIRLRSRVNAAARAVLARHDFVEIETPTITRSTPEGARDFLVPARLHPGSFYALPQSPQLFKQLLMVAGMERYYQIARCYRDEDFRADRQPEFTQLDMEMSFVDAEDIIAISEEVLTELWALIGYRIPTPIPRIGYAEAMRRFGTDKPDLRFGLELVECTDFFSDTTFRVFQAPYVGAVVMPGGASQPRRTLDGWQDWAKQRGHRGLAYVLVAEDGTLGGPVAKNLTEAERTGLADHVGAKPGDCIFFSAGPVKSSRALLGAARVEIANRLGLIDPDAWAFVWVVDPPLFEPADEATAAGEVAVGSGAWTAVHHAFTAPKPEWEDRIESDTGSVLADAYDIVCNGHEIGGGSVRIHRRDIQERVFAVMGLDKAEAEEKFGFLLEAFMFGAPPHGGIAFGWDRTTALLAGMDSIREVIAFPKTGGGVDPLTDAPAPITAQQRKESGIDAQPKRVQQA

[2] = biological target: Shiga toxin 2 (Escherichia coli O157:H7) (UniProt P09385+P09386); assay: E. coli 0.157:H7 Shiga Toxin SOP - stx2 screening assay; type: functional; set-up: scale not given: direction of the effect not stated beside the values; conditions: 30 µM

Structure (SMILES) | Percent Effect [1] [%] | Percent Effect [2] [%]
CC(C)c1nc(C2CCCN(C(=O)Cc3cccnc3)C2)no1 (configuration not stated) | -2.44 | 23.6
O=C1CC(NCc2ccncc2)CN1Cc1cccc(F)c1 (configuration not stated) | 2.73 | -1.08
CCn1c(C)nnc1CN(C)C1CCN(CCCOC)C1 (configuration not stated) | 1.79 | 7.8
O=C(CN1CCC(C(=O)c2cc(F)ccc2F)CC1)NC1CCCC1 | -0.27 | -63.4
CCc1ccc(OCC(O)CN2CCC(O)CC2)cc1 (configuration not stated) | 3.31 | 16.1
CCc1n[nH]c(C2CN(CCc3ccncc3)CCO2)n1 (configuration not stated) | -1.5 | 11.6
CNc1nc2c(s1)C(c1c(F)cccc1Cl)CC(=O)N2 (configuration not stated) | 61.3 | 3.13
Cc1cc(CC(=O)N2CCCC2c2nc(C(C)C)no2)on1 (configuration not stated) | -3.79 | 8.6
c1ccc(-n2ncc(CNC3CCc4ncnn4C3)n2)cc1 (configuration not stated) | 1.39 | -16.9
CN(C)C(=O)CC1CC2(CCN(CC3CC3)CC2)c2cc(F)ccc21 (configuration not stated) | 2.15 | -3.11
Cc1nccc(C(=O)N2CCCN(Cc3cnn(C(C)C)c3)CC2)n1 | -2.77 | -13.2
Cc1noc(C)c1-c1cccc(CC2CCN(C(=O)CCC(=O)O)C2)n1 (configuration not stated) | -0.313 | -17.7
O=S(=O)(C1CC1)N1CCO[C@H]2[C@H](OCC3CCCC3)CC[C@@H]21 | 0.291 | 8.36
CCN(CC)C(=O)c1nnn(-c2ccc(C)cc2)c1C1CC1 | -1.37 | -1.32
COc1ccnc(N2CCN(C(=O)c3csc(C(C)C)n3)CC2)n1 | -5.15 | -4.83
COCc1nc2cc(NCc3ccc(C)o3)ccc2o1 | 25.1 | -21.1
CC(O)CN1CCN(C(=O)c2ccc(Cn3cccn3)cc2)CC1 (configuration not stated) | 5.51 | 14.6
Cc1nnc(N2CC[C@H]3C[C@H](C(=O)N4CCOCC4)O[C@H]3C2)s1 | 3.25 | -4.69
Cc1ncsc1CCC(=O)N1CCCC[C@H](N(C)C)C1 | -3.74 | 3.62
COc1ccc(CNC(=O)NC(C)Cn2cccn2)cc1O (configuration not stated) | -1.61 | 17.6
CC(=O)N1CCC2(CC1)C(=O)N(CC1CC1)c1ccccc12 | -1.18 | -4.33
Cc1cccc(Cn2c3c(ccc2=O)CCN(Cc2ccoc2)CC3)n1 | 2.51 | 2.55
CN(C)[C@H]1CCCCN(C(=O)CCc2csc(N)n2)C1 | -1.18 | 3.47

Structure (SMILES) | Percent Effect [1] [%] | Percent Effect [2] [%]
COc1ccc(C(=O)N2CCC(Nc3ccc(C)nn3)CC2)c(F)c1 | 4.79 | -6.61
Cc1nnc(N2CCC(CS(N)(=O)=O)CC2)c(C#N)c1C | 6.31 | 21.6
CC1=N[C@@]2(CC[C@@H]3CN(S(=O)(=O)N(C)C)C[C@@H]32)C(=O)N1CC(C)C | 6.65 | -4.62
Cc1cnn(C2CCCN(C(=O)c3ccnc(-n4ccnc4)c3)C2)c1 (configuration not stated) | 3.27 | -22.4
CC(C)C(NC(=O)N1CCN(c2ccc(Cl)cc2)CC1)C(=O)NC1CC1 (configuration not stated) | -3.72 | 7.46
CN(Cc1noc(C2CC2)n1)C1CCN(Cc2nnc(C3CC3)o2)C1 (configuration not stated) | 4.05 | -15.5
c1cnnc(N2CCCC2CNc2ncnc3ccccc23)c1 (configuration not stated) | 3.45 | -33.7
N#Cc1ccc(N2CCN(C(=O)c3cc(C4CC4)[nH]n3)CC2)c(F)c1 | -6.09 | -10.4
COc1ccc(C2(CNC(C)c3nnc(C)o3)CCCCC2)cc1 (configuration not stated) | 2.67 | -2.63
c1cnnc(N2CCCC(NCc3ccc(-n4cccn4)cc3)C2)c1 (configuration not stated) | -2.36 | 11
N#Cc1ccccc1CN1CCCCC1Cn1cncn1 (configuration not stated) | 0.359 | 25
O=C(CSc1ncccn1)N1C[C@H]2CC[C@@H]1CN(Cc1ccncc1)C2 | 3.45 | -26.2
O=C1COC2(CCN(Cc3ccccn3)CC2)CN1CC1CC1 | 4.21 | -7.99
COCCNC(=O)c1cc2c(s1)CCN2C(=O)c1ccccc1 | 0.0582 | -56.3
Cc1ccc2cc(C(=O)NCCn3nc4ccccn4c3=O)[nH]c2c1 | -5.08 | -70.8
O=C(CCn1cccn1)N1CCN(CC(F)F)CC1 | 2.16 | 15.4
O=C(NCCNc1cnccn1)N1CCN(Cc2cccnc2)CC1 | -4.35 | -68.8
c1cc(CNCc2ccnc(N3CCOCC3)c2)c2c(c1)OCCO2 | 1.9 | -11.8
COc1ccccc1OCC(=O)NS(=O)(=O)c1ccccc1F | 0.814 | -7.18
Cc1ccc(C(=O)N2CCN(CCC(C)(C)C)CC2)c(=O)[nH]1 | -4.54 | 1.57
CC(C)CCC(C)NC(=O)c1ccc(OCC(N)=O)cc1 (configuration not stated) | 2.49 | -8.96
Cc1cnnn1Cc1ncn2c1CN(Cc1cccs1)CCC2 | -1.27 | -3.58
CCc1nc(CN2CCCN(C(=O)c3c(C)noc3C)CC2)cs1 | 1.9 | -25.2
